Compound in this test: Nc1ncnc2c1ncn2[C@@H]1O[C@H](COP(=O)(O)OP(=O)(O)OP(=O)(O)O)[C@@H](O)[C@H]1O [adenosine 5'-triphosphate]
Nature of the test: log2 fold change of tryptic peptide abundance, ligand vs vehicle (limited proteolysis) (log2 ratio); higher = more trypsin-susceptible (destabilized). Particulars: ligand concentration: 5 mM; sample: E. coli desalted lysate; replicate design: treated before aliquoting. Here is the method: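 HT-PELSA: desalted E. coli K-12 BW25113 lysate (with 12 mM MgCl2) incubated with 5 mM ATP (pH 7) or water for 30 min at 25 C, then a 4 min trypsin pulse at 22 C. Peptides were quantified by DIA-MS (4 replicates). Value is the peptide log2 fold change (treated/control); negative = stabilized. Scale: negative = ligand-stabilized region.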
“UniProt P30014 (peptide sequence: TAVLFCEIVNR, peptide start residue: 190)”: the log2 fold change is -2.04.

On to “UniProt P30855 (peptide sequence: YSQTSAGR, peptide start residue: 888)”, for which the log2 fold change turned out to be 0.38.

With “UniProt P30958 (peptide sequence: FANWPVR, peptide start residue: 673)”, the log2 fold change was -0.413.

With “UniProt P76027 (peptide sequence: GCPFQPR, peptide start residue: 298)”, the log2 fold change came to 1.56.

Turning to “UniProt P21893 (peptide sequence: DCNFPSK, peptide start residue: 181)”, the log2 fold change was -0.813.

For “UniProt P45799 (peptide sequence: SLQKPTILNVETVAR, peptide start residue: 4)”, the log2 fold change is -1.1.

In the case of “UniProt P56580 (peptide sequence: KIVYITAGTRPAIVDK, peptide start residue: 26)”, the log2 fold change turned out to be 1.13.

Consider “UniProt P06999 (peptide sequence: IYAYLSR, peptide start residue: 303)”, for which the log2 fold change was -2.25.

For the target “UniProt P31665 (peptide sequence: QEVSQEFAQR, peptide start residue: 262)”, the log2 fold change is -0.678.

“UniProt P0A9M8 (peptide sequence: LSVFKPIAQPRTGGDAPDQTTTIVR, peptide start residue: 34)”: the log2 fold change was determined as 2.79.

As for “UniProt Q46919 (peptide sequence: MHDLLDNK, peptide start residue: 59)”, the log2 fold change is 0.557.

On to “UniProt P06959 (peptide sequence: VDFSKFGEIEEVELGR, peptide start residue: 392)”, for which the log2 fold change is 0.812.

As for “UniProt P08839 (peptide sequence: TSHTSIMAR, peptide start residue: 187)”, the log2 fold change came out at 0.443.

Take “UniProt P76053 (peptide sequence: NVLIIHGK, peptide start residue: 116)”: the log2 fold change stood at 0.613.

In the case of “UniProt P05041 (peptide sequence: APFSAFLR, peptide start residue: 239)”, the log2 fold change is 0.459.

Consider “UniProt P76222 (peptide sequence: LLAVADWR, peptide start residue: 97)”, for which the log2 fold change is -0.698.

For the target “UniProt P31660 (peptide sequence: SGNDLHYR, peptide start residue: 38)”, the log2 fold change amounted to 1.29.

“UniProt P76046 (peptide sequence: RLKNELNALVNR, peptide start residue: 3)”: the log2 fold change is 0.559.

With “UniProt P77499 (peptide sequence: SVNVGFSGGEK, peptide start residue: 141)”, the log2 fold change is -0.896.

In the case of “UniProt P25553 (peptide sequence: VAFGGKAVEGK, peptide start residue: 351)”, the log2 fold change stood at 1.48.

For the target “UniProt P22525 (peptide sequence: AGVLALNIQR, peptide start residue: 356)”, the log2 fold change is -0.343.

Take “UniProt Q46857 (peptide sequence: DLADKYGK, peptide start residue: 204)”: the log2 fold change was -0.885.

Regarding “UniProt P06710 (peptide sequence: HQLEHILNEEHIAHEPR, peptide start residue: 185)”, the log2 fold change was -1.86.

Take “UniProt P04995 (peptide sequence: TDLGDNAAVPVK, peptide start residue: 288)”: the log2 fold change is 0.472.

In the case of “UniProt P07395 (peptide sequence: GKGVAEGYK, peptide start residue: 746)”, the log2 fold change is -0.76.

As to “UniProt P37692 (peptide sequence: AYVLPNSFK, peptide start residue: 84)”, the log2 fold change was -1.08.

With “UniProt P76226 (peptide sequence: IKPLLHQCVR, peptide start residue: 10)”, the log2 fold change was -1.62.

Take “UniProt P33594 (peptide sequence: VLQNAVLPAFPVRR, peptide start residue: 249)”: the log2 fold change was determined as 0.401.

In the case of “UniProt P33368 (peptide sequence: IINITSVHEHTPLPDASAYTAAK, peptide start residue: 135)”, the log2 fold change is 0.894.

For the target “UniProt Q59385 (peptide sequence: LVTDEGEK, peptide start residue: 327)”, the log2 fold change was 1.76.

In the case of “UniProt P00903 (peptide sequence: GLANPLTVTR, peptide start residue: 117)”, the log2 fold change was -0.376.

For “UniProt P25894 (peptide sequence: QRGISPAGLATSFEK, peptide start residue: 202)”, the log2 fold change turned out to be 0.934.

As for “UniProt P09323 (peptide sequence: AIDACITR, peptide start residue: 408)”, the log2 fold change amounted to 0.593.

For “UniProt P23830 (peptide sequence: EALGVLHFK, peptide start residue: 132)”, the log2 fold change was -0.891.

Turning to “UniProt P27238 (peptide sequence: NKMTTEELAECLGVAK, peptide start residue: 6)”, the log2 fold change was found to be 0.577.

Turning to “UniProt P0ADP0 (peptide sequence: EALTFVQNYHPALR, peptide start residue: 34)”, the log2 fold change came to 0.493.

As for “UniProt P15082 (peptide sequence: QRQAAILEYLQK, peptide start residue: 5)”, the log2 fold change worked out at 2.18.

Turning to “UniProt P30011 (peptide sequence: VRHYVELLEGTNTQLLDTR, peptide start residue: 135)”, the log2 fold change turned out to be 0.868.

“UniProt P32143 (peptide sequence: AGIPDCDQTR, peptide start residue: 282)”: the log2 fold change is -2.48.

The record behind these values is the supplement of paper PMC12819154, “High-throughput peptide-centric local stability assay extends protein–ligand identification to membrane proteins, tissues and bacteria” (Nature Structural & Molecular Biology, 2025).
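Note: lysate desalted by size exclusion to strip endogenous ATP, peptide intensities built from DIA-NN precursor signals, and peptides missing any value discarded before comparison.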
